According to PubChem BioAssay AID720712 (NMMLSC, 2013):
Active and inactive are the calls of the source.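 How the source made its calls: active means EC50 at most 10 µM with response changing by at least 30 points across doses, from an acceptable curve fit; inactive means the rest.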

Biological target: Cell division control protein 42 homolog (Homo sapiens) (UniProt P60953)
Test: Cdc42 wildtype GTP-binding inhibitors, late-stage follow-up, mechanism study for Ras-family GTPase inhibitor project, biochemical, compound preincubation comparison, flow cytometry beads, Bodipy-FL-GTP (AID 720712)
Conditions: GST-Cdc42 beads, EDTA, protocol B; series mostly up to 100 µM

Chain of Cell division control protein 42 homolog (Homo sapiens) (P60953 whole entry, looked up): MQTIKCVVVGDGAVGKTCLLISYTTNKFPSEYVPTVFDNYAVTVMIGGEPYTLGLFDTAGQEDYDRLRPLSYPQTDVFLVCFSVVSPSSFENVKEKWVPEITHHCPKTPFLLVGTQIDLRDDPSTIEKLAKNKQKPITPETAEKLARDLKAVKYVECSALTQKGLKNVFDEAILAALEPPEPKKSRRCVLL

Row | SMILES | outcome
1 | CC1(C)Cc2c(sc(NC(=S)NC(=O)c3ccc(N=[N+]=[N-])cc3)c2C(=O)O)CO1 | inactive
2 | CC1(C)Cc2c(sc(NC(=S)NC(=O)c3cccc(N=[N+]=[N-])c3)c2C(=O)O)CO1 | inactive
